In PubChem BioAssay:

biological target: Dihydroorotate dehydrogenase (quinone), mitochondrial (Plasmodium falciparum (isolate 3D7)) (UniProt Q08210); assay: inhibition of P. falciparum DHODH – biochemical, C-terminal His tag, absorbance 600 nm, primary screen (AID 1175); conditions: PfDHODH enzyme, DCIP absorbance 600 nm; higher = more signal, called active from +8 up or from −8 down;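 also: recombinant parasite enzyme with a five histidine tag at its C terminus; test concentration not given here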
Sequence (Q08210 whole entry, looked up): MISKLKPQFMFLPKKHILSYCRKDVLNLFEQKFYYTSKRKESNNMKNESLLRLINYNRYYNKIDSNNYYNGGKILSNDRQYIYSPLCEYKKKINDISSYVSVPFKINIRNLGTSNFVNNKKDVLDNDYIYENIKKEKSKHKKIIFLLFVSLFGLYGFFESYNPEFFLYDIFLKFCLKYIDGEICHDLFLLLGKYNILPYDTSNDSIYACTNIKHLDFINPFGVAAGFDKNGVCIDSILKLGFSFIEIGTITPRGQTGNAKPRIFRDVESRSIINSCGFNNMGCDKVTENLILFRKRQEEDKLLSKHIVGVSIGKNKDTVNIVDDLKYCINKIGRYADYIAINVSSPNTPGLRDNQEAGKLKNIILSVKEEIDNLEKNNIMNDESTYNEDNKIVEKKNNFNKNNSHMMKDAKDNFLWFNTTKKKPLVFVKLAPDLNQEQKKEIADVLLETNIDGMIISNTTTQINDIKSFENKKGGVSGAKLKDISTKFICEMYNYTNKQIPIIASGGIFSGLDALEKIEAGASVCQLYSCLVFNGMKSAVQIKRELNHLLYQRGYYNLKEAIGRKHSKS

Composite z-score, inactive:
COCCOC(=O)N1C(=O)[C@@]2(c3cc(C#CC4=CCCCC4)ccc31)[C@H](C(=O)NC[C@H](O)c1ccccc1)[C@H]1C(=O)O[C@H](c3ccccc3)[C@H](c3ccccc3)N1[C@@H]2c1ccc(OCCO)cc1 -0.773, CCC#CCN(Cc1ccccc1Br)[C@H](/C=C/c1ccccc1)[C@@H](O)Cc1ccccc1 0.514, C=C(CCCC)/C(=C/C[C@@H](OC(=O)c1ccncc1)c1cccc(OCCO)c1)c1cc(C(=O)OC)ccc1OC -0.757, NC(=O)NCC#Cc1ccc2c(c1)[C@]1(C(=O)N2)[C@H](c2ccccc2OCCO)N2[C@H](c3ccccc3)[C@H](c3ccccc3)OC(=O)[C@H]2[C@@H]1C(=O)N1CCN(c2ncccn2)CC1 -0.343, O=C1OCC=C[C@H]2OC34C=CCN(Cc5ccccc5)C(=O)[C@H]3N(CCO)C(=O)[C@@H]4[C@@H]12 (some centres undefined) -0.415, Cc1ccc(S[C@]2(C(=O)NC(C)C)CC(=O)N(Cc3cc(C(F)(F)F)cc(C(F)(F)F)c3)[C@@H]2c2ccc(CO)cc2I)cc1 0.4, COc1ccc(C(=O)Nc2ccc(CN3C(=O)[C@]4(O[C@H](CCn5cc(CCO)nn5)[C@@H]([Si](C)(C)c5ccc(OC)cc5)[C@@H]4C)c4ccccc43)cc2)cc1 0.597, COC(=O)[C@@]1(Cc2ccccc2)[C@H]2c3cc(C(=O)N4CCCC4)n(CCN4CNCC4=O)c3C[C@H]2CN1C(=O)c1ccccc1 -0.482, CCCNC(=O)[C@@H]1c2ccccc2C(=O)N(C2CCCCC2)[C@H]1c1ccc(CO)cc1 1.05
